Screens from PubChem BioAssay.
RPL19A-GFP yeast – RPL19A-GFP expression modulators in yeast, primary screen, cell-based, S. cerevisiae, multiplex flow cytometry, MLPCN | S. cerevisiae RPL19A-GFP strain, 3 h; stronger effect = lower value | percent response vs DMSO, % at 10 µM | actives 0.3% (n = 330,000);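 active = percent response vs DMSO below 50%; inconclusive = fewer than 70 events counted for the yeast strain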;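 also: median channel GFP fluorescence of the barcoded RPL19A-GFP strain; lower means less RPL19A-GFP as with rapamycin TOR inhibition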
CIT2-GFP yeast – modulators of CIT2-GFP expression in yeast, primary screen, S. cerevisiae, GFP fusion, multiplex flow cytometry, MLPCN library; S. cerevisiae CIT2-GFP strain, 3 h; 100 means same as DMSO wells; GFP response vs DMSO, % at 10 µM; actives 0.065% (n = 320,000); AID 2029, 2009;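 active = GFP response relative to DMSO above a set limit, near the screen mean plus 3 SD, cut at about 150% in these data; inconclusive = Fewer than 70 cells measured for a yeast strain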;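 also: ratio of well median GFP fluorescence to mean of DMSO wells on the plate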
LAP4-GFP MLPCN – modulators of LAP4-GFP expression in yeast, primary screen, S. cerevisiae, multiplex flow cytometry, MLPCN library; 3 h; median GFP as percent of DMSO wells; GFP response vs DMSO, % at 10 µM; actives 0.34% (n = 320,000); AID 2023, 2009;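 active = GFP response vs DMSO above a set limit, about the screen mean plus 3 SD, cut at about 150% in these data; inconclusive = under 70 cell events counted for the yeast strain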
AGP1 TOR yeast – modulators of AGP1-GFP expression in yeast TOR pathway, primary screen, cell-based, multiplex flow cytometry, S. cerevisiae, MLPCN library; GFP response vs DMSO, % at 10 µM; 3 h; GFP as percent of DMSO wells; actives 0.02% (n = 320,000);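 active = GFP response relative to DMSO above a set limit, near screen average plus 3 SD, cut at about 150% in these data; inconclusive = fewer than 70 cells counted for the yeast strain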;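 also: median GFP channel fluorescence of the gated AGP1 strain per well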
MEP2 TOR yeast – modulators of MEP2-GFP levels in yeast, primary screen, S. cerevisiae, multiplex flow cytometry, MLPCN library; S. cerevisiae MEP2-GFP strain, 3 h; 100% = DMSO control level; GFP response vs DMSO, % at 10 µM; actives 0.51% (n = 330,000); AID 2016, 2009;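 active = GFP response versus DMSO above a set limit, roughly screen mean plus 3 SD, cut at about 180% in these data; inconclusive = fewer than 70 cells counted for a yeast strain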;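 also: median GFP fluorescence of the barcode-gated MEP2-GFP cells per well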
Large screens that a line does not name were inactive; ! = not active in a repeat; [ ] = remark or other dose. Shown are actives, neighbours in structure and some others; about 0.93% of the full set was active somewhere.

COc1ccccc1N(CC(=O)NCCSCc1ccccc1)S(=O)(=O)c1ccc(C)cc1	CIT2-GFP yeast inconclusive, AGP1 TOR yeast inconclusive, MEP2 TOR yeast 211.7[may fluoresce violet]
CCCCSc1nc2sc3c(c2c(=O)[nH]1)CC(C)(CC)OC3 (configuration not stated)	none
O=C1CCN(Cc2ccc(Br)cc2)CCN1[C@H](CO)Cc1ccccc1	none
COc1ccccc1C(C)NC(=O)c1cc(=O)[nH]c2ccccc12 (configuration not stated)	CIT2-GFP yeast inconclusive, MEP2 TOR yeast 193.6[may fluoresce violet]
NNC(=O)c1nc[nH]c1C(=O)Nc1ccccn1	none
CCn1c(SCC(=O)N2CCOCC2)nc2sc3c(c2c1=O)CCCC3	none (no result: RPL19A-GFP yeast)
O=C(NC(=S)NCCN1CCOCC1)c1cccc(Cl)c1	RPL19A-GFP yeast 24.4[may fluoresce violet], CIT2-GFP yeast inconclusive, AGP1 TOR yeast inconclusive, MEP2 TOR yeast 217.8[may fluoresce violet]
COc1ccc(C(=O)NNC(=O)CSc2nnc(C3CC3)n2C)cc1	none
Cc1ccccc1OCC(=O)NCCN1CCCC1	RPL19A-GFP yeast 14[may fluoresce violet], CIT2-GFP yeast inconclusive, LAP4-GFP MLPCN inconclusive, AGP1 TOR yeast inconclusive, MEP2 TOR yeast inconclusive
O=C(COC(=O)c1ccc2ccccc2n1)Nc1ncc(C(F)(F)F)cc1Cl	RPL19A-GFP yeast 37.8[may fluoresce violet], CIT2-GFP yeast inconclusive, AGP1 TOR yeast inconclusive, MEP2 TOR yeast 275.5[may fluoresce violet]
Cc1ccc(N(C(=O)c2snc(C(N)=O)c2N)C(C(=O)NCc2ccccc2)c2ccncc2)c(C)c1 (configuration not stated)	RPL19A-GFP yeast 38.5[may fluoresce violet], CIT2-GFP yeast inconclusive, AGP1 TOR yeast inconclusive, MEP2 TOR yeast 209.6[may fluoresce violet]
COc1ccc2[nH]c(C(=O)O)c(NC(=O)c3cc(OC)c(OC)c(OC)c3)c2c1	none
CNc1nc(-c2ccccc2)cc(C(F)(F)F)c1C#N	MEP2 TOR yeast 220
c1ccc(-c2n[nH]c(-c3ccccn3)n2)cc1	none
Cc1cccc2sc(N(CCN(C)C)C(=O)C3CCN(S(=O)(=O)c4cccs4)CC3)nc12	none
CCC(=O)N/C(N)=N/c1nc2ccccc2o1	LAP4-GFP MLPCN 176
CCN(CC)c1ccc2cc(-c3nc4ccccc4n3C)c(=O)oc2c1	none
CN(C)c1ccc(CNc2ccc3c(c2)ncn3C(C)(C)C)cc1	none
CCn1c(SCC(=O)N2CCOCC2)nc2oc3c(Cl)cc(Cl)cc3c(=O)c2c1=O	CIT2-GFP yeast inconclusive, MEP2 TOR yeast 186.1[may fluoresce violet]
Cc1ccc(Nc2c(-c3ccccn3)nc3ccc(C)cn23)cc1	RPL19A-GFP yeast 48.5, MEP2 TOR yeast 233.1
Cc1ccc(CNC(=O)c2cn(C3CCCCC3)c(=O)c3c2c2ccccc2n3C)o1	none
CC(C)N1C(=O)S/C(=C/c2ccc3c(c2)n(C)c(=O)n3C)C1=O	none
CC1=CC(=O)c2ccccc2C1=O	none
Cc1ccc(S(=O)(=O)NCc2ccc(C(=O)NCCc3ccc(S(N)(=O)=O)cc3)cc2)cc1	none
COc1ccc(-c2cc(C(F)(F)F)n3ncc(C(=O)N4CCCCC4c4cccnc4)c3n2)cc1 (configuration not stated)	none
O=C(/C=C/c1ccc(F)cc1)NC(=S)Nc1ccccc1	none
Cc1ccnc(NC(=O)Nc2ccc(F)cc2)c1	CIT2-GFP yeast inconclusive, MEP2 TOR yeast 175.0[may fluoresce violet]
CCOc1ccc(S(=O)(=O)N2CCCC(C(=O)N3CCOCC3)C2)cc1Cl (configuration not stated)	none
O=S(=O)(Nc1nc2ccccc2nc1Cl)c1ccc2ccccc2c1	MEP2 TOR yeast 185.1
CCN1CCN(CCCNC(=O)C2CCCN(c3nnc(-n4cccc4)s3)C2)CC1 (configuration not stated)	RPL19A-GFP yeast 43.2[may fluoresce violet], CIT2-GFP yeast inconclusive, AGP1 TOR yeast inconclusive, MEP2 TOR yeast 393.4[may fluoresce violet]
Cc1cc(C)cc(N(C(=O)CCC(=O)Nc2ccccn2)C(C(=O)NC(C)C)c2ccc(O)cc2)c1 (configuration not stated)	RPL19A-GFP yeast 42[may fluoresce violet], CIT2-GFP yeast inconclusive, MEP2 TOR yeast 301[may fluoresce violet]
Cc1cccc(N2CCN(c3ccc4cc(S(=O)(=O)N5CCCCC5)ccc4n3)CC2)c1C	RPL19A-GFP yeast 27[may fluoresce violet], CIT2-GFP yeast inconclusive
COc1ccc(-c2cn[nH]c2C)cc1OC	none
CCC(=O)N1CCc2cc(Br)cc(S(=O)(=O)N3CCCC(C(=O)NC(C)(C)C)C3)c21 (configuration not stated)	CIT2-GFP yeast inconclusive, MEP2 TOR yeast 326.3[may fluoresce violet]
Cc1cccc(C)c1NC(=O)CN(C)C(=O)COc1cccc2c1OC(C)(C)C2	none
O=C(COc1ccc(OCc2ccccc2)cc1)NN=C1CCCC1	LAP4-GFP MLPCN 151.6
CC(C)(C)C(=O)/C=c1\[nH]c(=O)/c(=C\c2ccccc2F)s1	CIT2-GFP yeast inconclusive, MEP2 TOR yeast 215.5[may fluoresce violet]
COc1ccc(N2C(=O)C3ON(C4SC(=S)N(C)C4(C)C)C(c4ccc(Cl)cc4)C3C2=O)cc1 (configuration not stated)	none
COc1ccc(-c2nc3cnccn3c2NCc2ccccc2)cc1SC1CCCCC1	RPL19A-GFP yeast 41.8[may fluoresce violet], CIT2-GFP yeast inconclusive, AGP1 TOR yeast inconclusive, MEP2 TOR yeast 279.3[may fluoresce violet]
CCCn1c(=O)c2ccccc2n2c(SC(C)C(N)=O)nnc12 (configuration not stated)	RPL19A-GFP yeast 33.2[may fluoresce violet], CIT2-GFP yeast inconclusive, AGP1 TOR yeast inconclusive, MEP2 TOR yeast 198.3[may fluoresce violet]
COc1ccc(C(=O)NN=C2CCCC2)cc1	none
Cc1[nH]ncc1-c1ccccc1Cl	RPL19A-GFP yeast 47.7[may fluoresce violet], CIT2-GFP yeast inconclusive, MEP2 TOR yeast 336.5[may fluoresce violet]
COCCNC(=O)c1ccc(-c2csc(C)n2)cc1	none
O=C(C1CC1)N1CCc2cc(Br)cc(S(=O)(=O)NCc3ccccn3)c21	RPL19A-GFP yeast 42.3[may fluoresce violet], CIT2-GFP yeast inconclusive, AGP1 TOR yeast inconclusive, MEP2 TOR yeast 202.0[may fluoresce violet]
CSCc1ccc(C(=O)N2CCC(CCC(=O)N(C)Cc3ccccc3)CC2)o1	none
Cc1cc(S(=O)(=O)NCCc2ccncc2)cc(C)c1F	none
O=C1OC(c2ccc(F)cc2)=C/C1=C\c1ccc(O)cc1	none
Cc1cccc(C2=NN(c3ccc(Br)cc3)[C@@H](C(=O)N3CCOC3=O)[C@@H]2c2ccc(F)cc2)c1	CIT2-GFP yeast inconclusive, MEP2 TOR yeast 296.3[may fluoresce violet]
Cc1cc(OCc2ccc(C(=O)NN=C3CCCC3)cc2)ccc1Cl	LAP4-GFP MLPCN 174.1
COc1ccc(/C=N/Nc2nnc(C)n2N)cc1OC(C)=O	MEP2 TOR yeast 191.9
CCN(CC)c1ccc(/C=C2\SC(=O)N(C(C)C)C2=O)o1	LAP4-GFP MLPCN 256.4
Cc1ccc(Nc2c(-c3ccccn3)nc3cc(C)ccn23)cc1	none
O=C(O)c1ccccc1OCCOCCOc1ccccc1C(=O)O	RPL19A-GFP yeast 44[may fluoresce violet], CIT2-GFP yeast inconclusive
